# G9a block: blocks human histone lysine methyltransferase G9a; Q96KQ7; AID 504332; G9a H3K9 monomethylation, AlphaScreen, 2 h; Potency, µM (top dose mostly 102 µM), inactives show at the highest dose activity, negative = inhibition, hits mostly inhibitors; 350,000 tested, 8.8% active; note: potency is the fitted concentration of half-maximal effect; nearly all actives have a fitted effect of over 75% in size
# Target sequence (Q96KQ7 913-1193 limits assumed): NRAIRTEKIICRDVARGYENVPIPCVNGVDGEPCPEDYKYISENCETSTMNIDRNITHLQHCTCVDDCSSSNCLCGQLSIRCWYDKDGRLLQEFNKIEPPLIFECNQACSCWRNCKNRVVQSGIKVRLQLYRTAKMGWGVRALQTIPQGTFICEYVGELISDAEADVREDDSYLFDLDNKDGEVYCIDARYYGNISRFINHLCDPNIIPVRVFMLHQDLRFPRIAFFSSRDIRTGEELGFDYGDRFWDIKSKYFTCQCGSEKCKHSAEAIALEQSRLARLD
#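 Compounds were preincubated with 20 nM G9a for 15 min, after which biotinylated H3K9 peptide (500 nM) and SAM (20 uM) started a 2 h room-temperature reaction. Monomethylated product was quantified by antibody-based AlphaScreen chemiluminescence.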
# CCT modulator: modulators of cytosolic chaperonin (CCT/TRiC) activity; activity change, % (test concentration not listed), hits read low; purified chaperonin ATPase assay, HTRF ADP detection, 30 min; 360,000 tested, 0.3% active; in the data active = activity change below about -30%
#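 Enzyme 40 or 20 nM (batch-dependent) in Tris pH 7.4/KCl/MgCl2/DTT; cpd 76 uM single point; ATP 10 uM; 30 min 37 °C; Transcreener ADP HTRF detection, 30 min RT; ratio 665/615.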
# Sfp PPTase inh: inhibitors of Bacillus subtilis Sfp phosphopantetheinyl transferase. Biochemical Sfp PPTase activity, qHTS. Potency, µM, for the others: largest response in the series, negative = inhibition, actives largely listed as inhibitors. AID 1490. Q9F4F7. 310,000 tested, 3.5% active;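 note: the enzyme is Sfp with the accession as filed and its product quenches rhodamine fluorescence; potency is the fitted concentration of half-maximal effect; 0% = enzyme reaction without inhibitor and -100% = no enzyme wells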
#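 Fluorescence-quenching assay: 15 nM Sfp-PPTase preincubated 15 min at room temperature with compound, then 5 uM rhodamine-CoA and 12.5 uM BHQ-2-labelled YbbR peptide added. Fluorescence (ex 525/em 598 nm) read at start and after 30 min; difference gives rate.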
# VDR inhibitor: inhibitors of human vitamin D receptor | P11473 | VDR-SRC2-3 peptide fluorescence polarization, 2 h | Potency, µM, inactives show max response, negative = inhibition, most hits filed as inhibitors | 400,000 tested, 0.93% active | AID 504847; note: potency is the fitted concentration of half-maximal effect
#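 Signal is fluorescence polarization, reporting how far test compounds block the interaction of VDR with the SRC2-3 coregulator peptide after a 2 h room-temperature incubation.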
# PLK1 PBD inh: PLK1 (human) polo-box domain binding inhibition | P53350 | Plk1 PBD binding of FITC phosphopeptide, fluorescence polarization | Potency, µM, inactives show max response, negative = inhibition, most hits filed as inhibitors | 360,000 tested, 2.8% active | AID 720504; note: potency is the fitted concentration of half-maximal effect; series mostly up to about 57 µM; nearly all actives have a fitted effect of over 65% in size
# MmCpn inh: inhibitors of Methanococcus maripaludis chaperonin TRiC (MmCpn). 330,000 tested, 0.031% active. purified Mm-Cpn ATPase, ADP Transcreener TR-FRET. Potency, µM (top dose mostly 76.9 µM), for inactives: top-dose activity, negative = inhibition, most hits filed as inhibitors; note: potency is the fitted concentration of half-maximal effect; nearly all actives have a fitted effect of over 80% in size
#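 Reaction buffer contained 30 mM Tris pH 7.4, 100 mM KCl, 5 mM MgCl2 and 1 mM DTT. Mm-CPN (25 nM final) hydrolysed 10 uM ATP over 30 min at 37°C; ADP was read by HTRF.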
# * hit, by the source's call; ? = inconclusive; · = no result given; [ ] = another dose, or the depositor's remark. In the library only some 10% were active in any assay of this set; here they are far more common. Unless noted, calls come from the whole dose curve; as a rule, active = well fitted curve in the direction sought with a large enough effect; inconclusive = small, poorly fitted or top-dose-only effect, or another doubt; inactive = no such curve, though single readings can be large; an effect the other way counts as inactive or inconclusive. Unless noted, % is set by controls: 0 for no effect and ±100 for the full control effect.
SMILES,G9a block,CCT modulator,Sfp PPTase inh,VDR inhibitor,PLK1 PBD inh,MmCpn inh
Cc1nc2c(O)cccc2c(=O)[nH]1,·,·,56.2µM*,-1.8%,·,·
Oc1c(N=Nc2ccc(F)cc2)ccc2ccccc12,2.51µM*,-2.0,19.9%,?,9.47µM*,-2.3%
O=C(COc1ccccc1)NNC(=S)NC(=O)c1ccccc1,2.24µM*,0.3,?,14.7%,?,-4.3%
O=C(NCc1cccs1)C1CCN(S(=O)(=O)c2ccccc2F)CC1,79.4µM*,-1.6,-5.3%,1.1%,-13.5%,-2.5%
Cc1ccc(C)c(CN2C(=O)COc3ccc(C(=O)c4ccccc4C(=O)O)cc32)c1,7.0%,-1.6,-11.4%,2.6%,5.6%,-2.9%
COc1ccccc1-c1ccc(SCC(=O)NCCc2ccccc2)nn1,-3.1%,-9.2,6.2%,5.8%,-3.8%,-3.4%
CCOC(=O)c1[nH]c(=S)n(-c2ccccc2)c1C(=O)OCC,·,-1.5,·,·,-4.9%,·
CC(=O)NNc1ncnc2ccccc12,?,1.8,-12.6%,-12.0%,-9.6%,0.2%
COC(=O)c1cc(NC(=O)c2c(Cl)cnn2C)cc(C(=O)OC)c1,21.7%[59 µM],-0.5,11.1%,-9.6%,-11.0%,0.3%
CCOc1ccccc1N1CC(c2nc3ccccc3n2CCOc2ccccc2OC)CC1=O (configuration not stated),-39.1%[59 µM],·,·,2.4%,·,·
CCN(CC)C(=O)c1sc(N)c(C#N)c1C,?,1.4,-17.4%,11.4%,23.8µM*,0.1%
S=c1[nH]nc(-c2cccnc2)n1/N=C/C=C/c1ccccc1,1.78µM*,-2.1,-25.2%,-19.4%,-16.3%,-1.5%
N#CC1=C(N)SC(N)=C(C#N)C1CCc1ccccc1,?,-0.7,?,-19.6%,24.3%,-13.8%
COCCCN1C(=O)C(=O)/C(=C(/O)c2ccc(S(=O)(=O)N3CCCCC3)cc2)C1c1ccc(OC)cc1 (configuration not stated),·,-1.3,22.1%,10.9%,-12.8%,2.6%
O=C(CN1CCOCCOCCOCC1)Nc1ccccc1,?,3.9,12.5%,8.8%,-8.9%,2.0%
CCCN1CCN(CC(O)COC(c2ccc(OC)cc2)c2ccc(OC)cc2)CC1 (configuration not stated),2.82µM*,-1.7,44.7µM*,-12.0%,-2.2%,-2.3%
Cc1ccc(OCc2cc(C(=O)N(C)CC3CCOCC3)no2)cc1C,·,-1.1,5.8%,-9.3%,-4.7%,-3.5%
CSc1nnc(C2CCCN2)n1C (configuration not stated),2.51µM*,-1.4,?,-1.1%,-6.1%,-2.0%
Cc1[nH]nc2c1C(=O)CCC2,-1.3%,1.4,14.2%,-4.5%,7.52µM*,0.0%
CC1CCc2c(sc(NC(=O)Cn3nnc(-c4ccc(C(F)(F)F)cc4)n3)c2C#N)C1 (configuration not stated),-18.9%[59 µM],·,·,-8.0%,·,·
CSc1ncc(C(=O)Nc2cccc(Cl)c2C)c(-c2ccccc2)n1,-6.1%[59 µM],·,·,-8.7%,·,·
O=C(CCCN1C(=O)CCC1=O)Nc1ccc2c(c1)OCO2,-11.5%[59 µM],-1.6,3.5%,-3.9%,-13.2%,1.0%
Cc1nn(C)c(C(=O)Sc2cccc(Cl)c2)c1[N+](=O)[O-],?,0.5,-29.3%,39.8µM*,4.23µM*,1.8%
O=C(NC1CCCCCC1)C(=S)NCCc1ccccc1,·,0.2,14.1µM*,?,10.6µM*,-0.6%
O=C(NC(=S)Nc1cc([N+](=O)[O-])ccc1O)c1cccnc1,11.2µM*,-0.5,-63.3%,-11.5%,?,1.7%
Cc1ccc(C)c(Cn2c(C(=O)OC(C)C)cc3c2ccn3C)c1,50.1µM*,-1.8,4.2%,2.6%,-9.0%,-2.5%

# Bioassay records: PubChem, National Center for Advancing Translational Sciences (NCATS)
